The results in this text go back to PubChem BioAssay.

Each structure is given as a SMILES string. Activity calls are given as the source filed them.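 The calls were made as follows, unless noted: active = NADPH fluorescence slope more negative than the mean of all samples by about 3 SD, 99.7% confidence; inactive = the rest.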

A short description of assay [1]: inhibitors of TNFa-induced NFkB p65 translocation, primary screen, imaging, HUVEC, MLSMR starter and 10KST1 sets (AID 438;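 active = inhibition above 20% together with a positive visual image hit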;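 also: compound added about 3h40 before a 20 min TNFalpha stimulation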;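 as to inhibition: signal is the nuclear over cytoplasmic p65 intensity ratio per well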). Conditions: HUVEC TNFa-induced p65 nuclear translocation; cell count: measured here: nuclei count (cytotoxicity indicator), at 2.08 µM; inhibition: at 2 µM, stronger effect = higher value, 0% TNFa-plus-vehicle, 100% no-TNFa wells.
Assay [2] is described as follows: inhibitors of mutant huntingtin aggregation, primary screen, imaging, exon1htt(103Q)mCFP cells, high-content imaging (AID 483;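 active = visual image review flags a hit and inhibition of aggregation exceeds 20%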;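 also: compound exposure lasted 3 days before fixation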;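 as to nuclei count: percent of the per-plate median nuclei count of sample wells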). Conditions: exon1htt(103Q)mCFP cell line, aggregate imaging, at 2 µM; inhibition of aggregation: stronger effect = higher value; nuclei count: measured here: cell count, toxicity.
Assay [3] in a line: inhibitors of E-selectin induction by TNFa, primary screen, imaging, HUVEC, immunofluorescence, MLSMR starter and 10KST1 sets (AID 487;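 active = visually confirmed hit in the image check and inhibition above 20%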;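 as to inhibition: signal is fraction of cell area covered by stained E-selectin grains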;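 as to nuclei count: 100% = median nuclei count of all wells on the same plate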). Conditions: HUVEC TNFalpha-induced E-selectin immunofluorescence imaging, at 2 µM; inhibition: stronger effect = higher value; nuclei count: measured here: cell number, toxicity.
In assay [4] the target is Voltage-gated potassium channel subunit beta-2 (Rattus norvegicus) (UniProt P62483). As to the kind of experiment: KvBeta enzyme negative modulators, primary screen, biochemical, NADPH fluorescence (AID 622;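 active = fluorescence slope higher than the sample average by over 3 SD, cut at about -0.22 in these data, passing the limit was not always enough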;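 also: slope of raw intensity against log time taken from 70 to 1610 s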). Conditions: recombinant KvBeta, 4-cyanobenzaldehyde reduction, at 10 µM, stronger effect = higher value.
Assay [5] shares this target. As to the kind of experiment: KvBeta positive modulators, primary screen, biochemical, NADPH fluorescence (AID 623).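 Also: fluorescence intensity change per second fitted from 20 to 320 s.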 Conditions: Recombinant KvBeta, NADPH fluorescence decrease slope, 10 min; at 10 µM; stronger effect = lower value.
Assay [6] has as its target Alpha-2C adrenergic receptor (Homo sapiens) (UniProt P18825). As to the kind of experiment: modulators of alpha2C/GIRK thallium flux, primary screen, cell-based, HEK293 alpha2C/GIRK1/2 (AID 624;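 active = fluorescence slope after compound addition differing from the mean of all screened samples at 99.7% confidence, in either direction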;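 also: slope of fluorescence ratio to pre-addition baseline per second over 15 to 24 s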). Conditions: thallium flux BTC fluorescence, at 10 µM, actives lie on both sides.
The nature of assay [7]: inhibitors of Sendai virus-induced IRF3 signaling, primary screen, TLR/RLR signaling modifier project, cell-based, Sendai virus stimulus, luciferase, 10K MLSCN set (AID 602276;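 active = inhibition at or above 50% at 10 µM; inactive = inhibition below 50%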;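 also: firefly luciferase from ISG56 promoter only with Renilla not read in this screen; 0% = Sendai virus plus DMSO and 100% = medium plus DMSO without virus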). Conditions: HEK293 RL24 IRF3 luciferase reporter, at 10 µM, stronger effect = higher value.
A short description of assay [8]: inhibitors of poly I:C-induced TLR3 signaling, primary screen, cell-based, poly I:C stimulus, luciferase, 10K MLSCN set (AID 602277;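 active = inhibition of the reporter signal at or above 50%; inactive = inhibition below 50%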). Conditions: HEK293-TLR3 RL24 IRF3 luciferase reporter, at 10 µM, stronger effect = higher value. Background: Reporter assays use an easily measured gene product as a stand-in for the process of interest.

Chain of Voltage-gated potassium channel subunit beta-2 (Rattus norvegicus) (P62483 whole entry, looked up): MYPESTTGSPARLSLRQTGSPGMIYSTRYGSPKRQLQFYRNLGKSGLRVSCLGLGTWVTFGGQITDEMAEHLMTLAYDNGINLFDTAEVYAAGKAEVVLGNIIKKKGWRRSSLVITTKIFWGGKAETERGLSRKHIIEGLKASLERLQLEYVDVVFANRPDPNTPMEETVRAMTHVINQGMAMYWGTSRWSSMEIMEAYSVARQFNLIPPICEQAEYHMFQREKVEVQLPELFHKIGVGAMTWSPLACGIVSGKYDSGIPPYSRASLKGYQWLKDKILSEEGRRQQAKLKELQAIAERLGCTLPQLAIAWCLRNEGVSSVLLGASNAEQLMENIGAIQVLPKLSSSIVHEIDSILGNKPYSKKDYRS
Chain of Alpha-2C adrenergic receptor (Homo sapiens) (P18825 whole entry, looked up): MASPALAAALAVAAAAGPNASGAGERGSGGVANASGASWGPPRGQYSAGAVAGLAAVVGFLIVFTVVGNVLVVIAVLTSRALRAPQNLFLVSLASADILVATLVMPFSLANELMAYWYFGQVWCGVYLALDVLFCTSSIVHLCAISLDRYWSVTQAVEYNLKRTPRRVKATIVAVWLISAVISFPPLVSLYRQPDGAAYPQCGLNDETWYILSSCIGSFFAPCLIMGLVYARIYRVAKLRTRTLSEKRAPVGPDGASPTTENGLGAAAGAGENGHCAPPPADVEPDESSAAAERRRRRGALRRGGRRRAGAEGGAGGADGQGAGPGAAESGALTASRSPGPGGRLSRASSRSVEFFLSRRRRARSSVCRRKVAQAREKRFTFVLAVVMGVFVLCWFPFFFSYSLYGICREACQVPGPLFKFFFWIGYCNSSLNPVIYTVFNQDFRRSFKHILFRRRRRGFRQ

`COc1ccc(C(=O)Nc2nc(C)c(C(=O)N(C)C)s2)cc1OC`: the cell count in assay [1] was 435. The inhibition is 2.8% (inactive) in assay [1], -16.9% (inactive) in assay [3], -7.68% (inactive) in assay [7] and -30.5% (inactive) in assay [8]. In assay [2], the inhibition of aggregation is 5.4% (inactive). Besides, the nuclei count in assay [2] is 102%; in assay [3] it was 91.8%. The fluorescence slope in assay [4] was -0.461 (inactive). Moreover, the NADPH fluorescence slope in assay [5] is 2.3e-06 (inactive). Also, the slope in assay [6] is 0.00371 (inactive).
Turning to `CC1CCN(C(=O)CSc2nc3c(cnn3-c3ccccc3)c(=O)[nH]2)CC1`, the cell count in assay [1] turned out to be 472. For the same molecule, the inhibition in assay [1] is 2.3% (inactive); in assay [3] it was 14.9% (inactive); in assay [7], 10.9% (inactive); in assay [8], 28.1% (inactive). Besides, the inhibition of aggregation in assay [2] is -5.6% (inactive). Further, the nuclei count was found to be 102% in assay [2] and 79.5% in assay [3]. In addition, the fluorescence slope in assay [4] was -0.582 (inactive). In addition, the NADPH fluorescence slope in assay [5] was -2.5e-05 (inactive). The slope in assay [6] is 0.00596 (inactive).
As for `Cn1cnc(S(=O)(=O)Nc2ccc(C(F)(F)F)cc2)c1`, the cell count in assay [1] stood at 480. Moreover, the inhibition is 2.2% (inactive) in assay [1], 14.3% (inactive) in assay [3], 2.5% (inactive) in assay [7] and 18% (inactive) in assay [8]. Also, the inhibition of aggregation in assay [2] is -3.4% (inactive). Further, the nuclei count worked out at 117% in assay [2] and 103% in assay [3]. The fluorescence slope in assay [4] is -0.357 (inactive). Moreover, the NADPH fluorescence slope in assay [5] was -6.4e-05 (inactive). In addition, in assay [6], the slope is 0.00601 (inactive).
Regarding `Cc1ccc(OCCN2CCN(C(=O)CCC(=O)Nc3nnc(C)s3)CC2)cc1`, the cell count in assay [1] was 349. For the same molecule, the inhibition in assay [1] is -4.3% (inactive); in assay [3], -18.9% (inactive); in assay [7], 9.9% (inactive); in assay [8], 19.2% (inactive). The inhibition of aggregation in assay [2] was -14.8% (inactive). Moreover, the nuclei count in assay [2] and in assay [3] was 100% throughout. For the same molecule, in assay [4], the fluorescence slope is -0.318 (inactive). Further, the NADPH fluorescence slope in assay [5] is -6.3e-05 (inactive). Besides, in assay [6], the slope is 0.00527 (inactive).
Consider `COCCn1nnnc1C(C(C)C)N1CCN(C(=O)c2ccco2)CC1` (stereo not drawn), for which the cell count in assay [1] worked out at 314. Moreover, the inhibition was 1.6% (inactive) in assay [1], -23.9% (inactive) in assay [3], -9.3% (inactive) in assay [7] and -17.2% (inactive) in assay [8]. Moreover, in assay [2], the inhibition of aggregation is 10% (inactive). Also, the nuclei count in assay [2] came out at 85.2%; in assay [3], 121%. In assay [4], the fluorescence slope was -0.511 (inactive). The NADPH fluorescence slope in assay [5] is 4.3e-05 (inactive). Also, in assay [6], the slope was 0.00753 (inactive).
As to `COc1ccccc1C(=O)OCn1nnc2ccccc2c1=O`, the cell count in assay [1] worked out at 714. The inhibition was -21.1% (inactive) in assay [1], -15.2% (inactive) in assay [3], 12.3% (inactive) in assay [7] and 22.5% (inactive) in assay [8]. In addition, the inhibition of aggregation in assay [2] is 6.6% (inactive). In addition, the nuclei count in assay [2] is 103%; in assay [3], 106%. In addition, the fluorescence slope in assay [4] was -0.421 (inactive). In addition, in assay [5], the NADPH fluorescence slope was -4e-05 (inactive). Further, in assay [6], the slope is 0.00465 (inactive).
For the molecule `CCC(C)(C)n1nnnc1C(c1ccc(OC)c(OC)c1)N1CCN(c2ccc(F)cc2)CC1` (stereo not drawn), in assay [1], the cell count was found to be 406. For the same molecule, the inhibition is 4% (inactive) in assay [1], 10.4% (inactive) in assay [3], 14% (inactive) in assay [7] and 43.5% (inactive) in assay [8]. The inhibition of aggregation in assay [2] is -1% (inactive). In addition, the nuclei count in assay [2] turned out to be 96.8%; in assay [3], 106%. Moreover, the fluorescence slope in assay [4] is -0.442 (inactive). Moreover, the NADPH fluorescence slope in assay [5] is -2.6e-05 (inactive). Moreover, the slope in assay [6] is 0.00413 (inactive).
`COc1ccc(C(=O)N2CCN(S(=O)(=O)c3cc(Cl)ccc3OC)CC2)cc1`: in assay [1], the cell count came to 398. The inhibition was 7.3% (inactive) in assay [1], -74.2% (inactive) in assay [3], 16.1% (inactive) in assay [7] and 18% (inactive) in assay [8]. In assay [2], the inhibition of aggregation is -29.4% (inactive). The nuclei count in assay [2] stood at 64.6%; in assay [3], 106%. Moreover, the fluorescence slope in assay [4] was -0.368 (inactive). Moreover, the NADPH fluorescence slope in assay [5] is -2.2e-05 (inactive). For the same molecule, the slope in assay [6] was 0.00259 (inactive).

By inhibition is commonly meant the drop in the measured response relative to a control, in per cent.
